Source: PubChem BioAssay
Shown are actives, neighbours in structure and some others; about 1.6% of the full set was active somewhere.
ROCK2 blocker: inhibitors of human ROCK2 kinase, primary screen, biochemical, high-throughput, luminescence. AID 604, 2007. purified ROCK2, Kinase-Glo ATP depletion luminescence. 60,000 tested, 0.35% active. inhibition, % at 6 µM. Rho-associated protein kinase 2 (Homo sapiens), O75116;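 active = inhibition above the screen-wide mean inhibition plus 3 SD, cut at about 18% in these data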
Hsp90 inh: tumor Hsp90 inhibitors, primary screen, cell lysate, fluorescence polarization, NCI-N417 lysate; 64,000 tested, 0.35% active; Heat shock protein HSP 90-alpha (Homo sapiens), P07900; Cy3B-geldanamycin FP displacement; inhibition, % at 30 µM; AID 429, 2006;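 active = inhibition above 50%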
SKBR3 24h inh: SK-BR-3 proliferation inhibitors, primary screen, cell-based, human, 24 h. viability, % at 10 µM. 41,000 tested, 0.47% active. SK-BR-3 viability, CellTiter-Glo ATP luminescence; stronger effect = lower value;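 active = viability at or below the median of all test compounds minus 3 SD, in both replicates if run twice, cut at about 45% in these data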
Her2 expr inh: inhibitors of Her2 protein expression, primary screen, SKBR-3 cells, AlphaScreen, 66K library | 65,000 tested, 0.69% active | HER2 level % of control, % at 10 µM | SKBR-3 HER2 protein level, 18-24 h; stronger effect = lower value | Receptor tyrosine-protein kinase erbB-2 (Homo sapiens), P04626;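 active = HER2 level under 5% of the carrier-only control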;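 note: lower value means stronger loss of Her2 protein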
Target sequence (P04626 whole entry, looked up): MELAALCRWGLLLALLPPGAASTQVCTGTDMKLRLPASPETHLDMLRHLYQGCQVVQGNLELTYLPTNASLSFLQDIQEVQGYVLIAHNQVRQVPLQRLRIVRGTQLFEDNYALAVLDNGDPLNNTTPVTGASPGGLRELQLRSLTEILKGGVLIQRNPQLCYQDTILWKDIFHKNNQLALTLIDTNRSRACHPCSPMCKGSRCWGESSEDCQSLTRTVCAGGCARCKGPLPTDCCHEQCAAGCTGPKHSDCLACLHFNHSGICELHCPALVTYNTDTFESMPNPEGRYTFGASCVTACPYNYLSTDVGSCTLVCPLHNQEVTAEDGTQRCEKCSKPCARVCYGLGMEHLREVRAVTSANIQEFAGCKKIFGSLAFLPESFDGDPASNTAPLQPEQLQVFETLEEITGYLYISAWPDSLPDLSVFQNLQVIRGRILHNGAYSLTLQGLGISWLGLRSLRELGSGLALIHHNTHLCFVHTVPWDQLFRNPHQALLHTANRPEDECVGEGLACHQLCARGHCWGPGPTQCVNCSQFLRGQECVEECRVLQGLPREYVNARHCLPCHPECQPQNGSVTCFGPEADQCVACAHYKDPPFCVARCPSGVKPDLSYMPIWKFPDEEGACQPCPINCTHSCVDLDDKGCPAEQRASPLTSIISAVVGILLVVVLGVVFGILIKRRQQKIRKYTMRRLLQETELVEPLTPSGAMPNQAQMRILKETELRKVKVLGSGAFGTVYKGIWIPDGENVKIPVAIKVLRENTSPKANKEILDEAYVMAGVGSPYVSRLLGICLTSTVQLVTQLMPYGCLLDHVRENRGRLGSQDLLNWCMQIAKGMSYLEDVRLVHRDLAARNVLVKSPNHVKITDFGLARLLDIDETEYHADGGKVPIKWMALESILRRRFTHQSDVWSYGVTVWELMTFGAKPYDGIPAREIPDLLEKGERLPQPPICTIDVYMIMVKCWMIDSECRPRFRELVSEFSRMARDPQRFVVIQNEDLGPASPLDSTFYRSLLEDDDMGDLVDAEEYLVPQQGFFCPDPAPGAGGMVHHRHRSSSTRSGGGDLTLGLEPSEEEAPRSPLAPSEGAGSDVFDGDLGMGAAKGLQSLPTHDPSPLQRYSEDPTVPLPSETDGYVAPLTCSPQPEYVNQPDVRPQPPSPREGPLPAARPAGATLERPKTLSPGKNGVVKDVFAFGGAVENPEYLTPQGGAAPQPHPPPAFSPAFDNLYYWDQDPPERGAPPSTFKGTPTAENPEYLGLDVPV
PKA kinase inh: inhibitors of human PKA kinase activity, primary screen, biochemical, ATP-depletion luminescence, Kemptide substrate; AID 524, 2006; 65,000 tested, 0.1% active; PKA Kemptide phosphorylation, Kinase-Glo ATP luminescence; cAMP-dependent protein kinase catalytic subunit alpha (Homo sapiens), P17612; inhibition, % at 6 µM;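 active = inhibition above the screen-wide mean inhibition plus 3 SD, cut at about 21% in these data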
WNV protease inh: inhibitors of WNV NS2B-NS3 protease, primary screen, biochemical, fluorogenic substrate | z-score (test concentration not listed) | Genome polyprotein (West Nile virus), P06935 | AID 577, 2007 | 65,000 tested, 0.18% active | fluorogenic substrate Ex360/Em465; stronger effect = lower value; in the data active = z-score below about -3
Large screens that a line does not name were inactive.

CCN1CCN(Cc2nnnn2C(C)(C)C)CC1	ROCK2 blocker 20.8, PKA kinase inh 66.2
N#CC(=Cc1ccc(O)c(O)c1)C(N)=S	Hsp90 inh 52.1 (no result: ROCK2 blocker, SKBR3 24h inh, Her2 expr inh, PKA kinase inh, WNV protease inh)
CC(C)(C)c1cc(C=C(C#N)C#N)cc(C(C)(C)C)c1O	none (no result: ROCK2 blocker, SKBR3 24h inh, Her2 expr inh, PKA kinase inh, WNV protease inh)
O=C(COc1ccccc1)N1CCN(C2CCCC2)CC1	Her2 expr inh -4.8
COc1cc(C=C(C#N)C#N)cc(O)c1O	Hsp90 inh 68.8 (no result: ROCK2 blocker, SKBR3 24h inh, Her2 expr inh, PKA kinase inh, WNV protease inh)
N[C@@H](Cn1ccc(=O)[nH]c1=O)C(=O)O	none (no result: ROCK2 blocker, SKBR3 24h inh, Her2 expr inh, PKA kinase inh, WNV protease inh)
CCCn1c(C)c(C(=O)c2ccc3ccccc3c2)c2ccccc21	none (no result: ROCK2 blocker, SKBR3 24h inh, Her2 expr inh, PKA kinase inh, WNV protease inh)
CCCCCCCCCCCCCC(=O)O[C@@H]1[C@@H](C)[C@@]2(O)[C@@H](C=C(CO)C[C@@]3(O)C(=O)C(C)=C[C@@H]23)C2C(C)(C)[C@@]21OC(C)=O (some centres undefined)	none (no result: ROCK2 blocker, SKBR3 24h inh, Her2 expr inh, PKA kinase inh, WNV protease inh)
CC(O)C(C)OC(=O)[C@@H]1C[C@@H]2c3cccc4c3c(cn4C(C)C)C[C@H]2N(C)C1 (some centres undefined)	none (no result: ROCK2 blocker, SKBR3 24h inh, Her2 expr inh, PKA kinase inh, WNV protease inh)
CN1C[C@@H](CS(=O)(=O)N(C)C)C[C@@H]2c3cccc4c3c(cn4C)C[C@H]21	none (no result: ROCK2 blocker, SKBR3 24h inh, Her2 expr inh, PKA kinase inh, WNV protease inh)
C[C@@]1(CO)[C@H](O)CC[C@@]2(C)[C@H]1CC[C@H]1C[C@@H]3C[C@@]12CC[C@]3(O)CO	Her2 expr inh -15.3
COc1ccc(CCNC(=O)c2c(N)n(CCN3CCOCC3)c3nc4ccccc4nc23)cc1	none
C[C@H]1CCCC(=O)CCCCCc2cc(O)cc(O)c2C(=O)O1	Hsp90 inh 88.4
Nc1c(C(=O)NCCc2ccccc2)c2nc3ccccc3nc2n1CCN1CCOCC1	SKBR3 24h inh 2.9, Her2 expr inh -5.1
COP(=O)(OC)C(O)C(Cl)(Cl)Cl (centres undefined)	WNV protease inh -3.44
CCNCC1(c2ccc(OC)c(OC)c2)CCCC1	WNV protease inh -4.84
C[C@]12Cc3cn4c(nc3C=C1CCC1C2CC[C@@]2(C)[C@H]1CC[C@@]2(O)C#N)nc1ccccc14 (some centres undefined)	none (no result: ROCK2 blocker, SKBR3 24h inh, Her2 expr inh, PKA kinase inh, WNV protease inh)
c1ccc2c(c1)[nH]c1cnccc12	ROCK2 blocker 24.2
c1ccc2sc(C3(N4CCCCC4)CCCCC3)cc2c1	none (no result: ROCK2 blocker, SKBR3 24h inh, Her2 expr inh, PKA kinase inh, WNV protease inh)
COc1ccc(N2CCN(C(CNC(=O)Oc3ccccc3)c3cccnc3)CC2)cc1 (centres undefined)	WNV protease inh -7.25
C=CCn1c(O)c(C(C)=NCc2cc(OC)cc(OC)c2)c(=O)[nH]c1=O	SKBR3 24h inh 38.0
CN1CCC23CCCC[C@H]2C1Cc1ccc(O)cc13 (some centres undefined)	none (no result: ROCK2 blocker, SKBR3 24h inh, Her2 expr inh, PKA kinase inh, WNV protease inh)
O=C(NC1(C(F)(F)F)Oc2ccc(Cl)cc2O1)N1CCC2(CC1)OCCO2 (centres undefined)	Hsp90 inh 64.2 (no result: ROCK2 blocker)
CN(C)[C@@H]1C(=O)C(C(N)=O)=C(O)[C@@]2(O)C(=O)C3=C(O)c4c(O)cccc4[C@@](C)(O)[C@H]3C[C@@H]12	Hsp90 inh 72.4
N[C@@H](Cn1cc(I)c(=O)[nH]c1=O)C(=O)O	none (no result: ROCK2 blocker, SKBR3 24h inh, Her2 expr inh, PKA kinase inh, WNV protease inh)
C1=C(c2c[nH]c3ccccc23)CCNC1	ROCK2 blocker 27.8, PKA kinase inh 20.8 (no result: SKBR3 24h inh)
Cc1c2ccncc2c(C)c2c1[nH]c1ccccc12	ROCK2 blocker 45.8, PKA kinase inh 45.7
CC(C)N1CC=C(c2c[nH]c3ccccc23)CC1	none (no result: SKBR3 24h inh)
CCN1C[C@]2(C)CC[C@H](O)[C@@]34C5C[C@@H]6[C@@H](OC)C[C@@](O)(C5[C@H]6O)[C@@H](CC23)C14 (some centres undefined)	none (no result: ROCK2 blocker, SKBR3 24h inh, Her2 expr inh, PKA kinase inh, WNV protease inh)
CP(=O)(O)C1=CCNCC1	none (no result: ROCK2 blocker, SKBR3 24h inh, Her2 expr inh, PKA kinase inh, WNV protease inh)
N#CC(C#N)=Cc1ccc(O)c(O)c1	Hsp90 inh 62.6 (no result: ROCK2 blocker, SKBR3 24h inh, Her2 expr inh, PKA kinase inh, WNV protease inh)
C[C@]12CC[C@H]3[C@@H](CCC4C[C@H](O)CC[C@@]43C)[C@@H]1CC[C@@H]2O (some centres undefined)	none (no result: ROCK2 blocker, SKBR3 24h inh, Her2 expr inh, PKA kinase inh, WNV protease inh)
Cn1ncnc2c(=O)n(C)c(=O)nc1-2	ROCK2 blocker 66.7, Hsp90 inh 91.0, SKBR3 24h inh 5.5, Her2 expr inh 1.0
N=C(N)c1c(O)n(C2CCCCC2)c(=O)n(C2CCCCC2)c1=O	SKBR3 24h inh 2.8, Her2 expr inh -6.5
O=C(NCC(c1cccnc1)N1CCN(c2ccccc2F)CC1)Oc1ccccc1 (centres undefined)	none (no result: ROCK2 blocker, SKBR3 24h inh)
Cc1nccc2c1[nH]c1ccccc12	none (no result: ROCK2 blocker, SKBR3 24h inh, Her2 expr inh, PKA kinase inh, WNV protease inh)
O=C(Cc1ccccc1)N1CCN(C2CCCC2)CC1	none
Oc1ccc2c3c1O[C@H]1c4oc5ccccc5c4C[C@@]4(O)C(C2)N(CC2CC2)CCC314 (some centres undefined)	none (no result: ROCK2 blocker, SKBR3 24h inh, Her2 expr inh, PKA kinase inh, WNV protease inh)
Cc1cccc(C)c1NC1=NCCCS1	Her2 expr inh -9.3 (no result: SKBR3 24h inh)
